GALR2 blocker – blocks the human galanin receptor 2 | GALR2-expressing cells, antagonist mode | inhibition, % at 4 µM | 140,000 tested, 0.39% active | AID 828; in the data active means inhibition above about 27%;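 further: cells stimulated with galanin 1-16 at roughly its EC80; 0% = agonist challenge control and 100% = basal control without agonist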
S1P2 ag – agonists of human S1P2 receptor; O95136; S1P2-expressing cell line, agonist reporter read-out; AID 729; 97,000 tested, 0.46% active; activation, % at 4.5 µM; in the data active means activation above about 16%;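 further: 0% = vehicle low control and 100% = maximal reference agonist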
S1P2 blocker – blocks the human S1P2 receptor | cell-based S1P2 antagonist assay, inhibition at 5 uM | inhibition, % at 5 µM | 97,000 tested, 0.21% active | AID 736; in the data active means inhibition above about 45%;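 further: CRE beta-lactamase reporter cells expressing human S1P2 stimulated with S1P; 0% = agonist at EC80 alone and 100% = agonist plus reference antagonist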
Candida biofilm – kills Candida albicans biofilms; 85,000 tested, 0.14% active; C. albicans biofilm + clotrimazole, Alamar Blue; inhibition, % at 6 µM;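 active means inhibition above 20%; inactive means inhibition below 20%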;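 further: preformed 24 hr biofilms exposed to compound for 48 hr; 0% = biofilm without compound and 100% = blank killed by clotrimazole plus chlorhexidine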
GALR2 agonist – agonists of human galanin receptor 2 (GALR2); O43603; GALR2-expressing cells, agonist activation read-out; activation, % (concentration not given with the values); 140,000 tested, 0.48% active; in the data active means activation above about 5%, passing the limit was not always enough;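 further: 0% = vehicle buffer wells and 100% = reference agonist at full effect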
Smad3 FoxH1 inh – inhibitors of human Smad3 transcription factor binding | inhibition, % at 25 µM | 88,000 tested, 0.29% active | P84022 | TR-FRET Smad3/Dy647-FoxH1 peptide binding, europium anti-His | AID 630;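 active means compounds that reduce the energy-transfer binding signal between the protein and its labelled peptide by more than half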;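 further: 0% = Smad3 plus labelled peptide maximal FRET and 100% = peptide-only background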
Target sequence (P84022 whole entry, looked up): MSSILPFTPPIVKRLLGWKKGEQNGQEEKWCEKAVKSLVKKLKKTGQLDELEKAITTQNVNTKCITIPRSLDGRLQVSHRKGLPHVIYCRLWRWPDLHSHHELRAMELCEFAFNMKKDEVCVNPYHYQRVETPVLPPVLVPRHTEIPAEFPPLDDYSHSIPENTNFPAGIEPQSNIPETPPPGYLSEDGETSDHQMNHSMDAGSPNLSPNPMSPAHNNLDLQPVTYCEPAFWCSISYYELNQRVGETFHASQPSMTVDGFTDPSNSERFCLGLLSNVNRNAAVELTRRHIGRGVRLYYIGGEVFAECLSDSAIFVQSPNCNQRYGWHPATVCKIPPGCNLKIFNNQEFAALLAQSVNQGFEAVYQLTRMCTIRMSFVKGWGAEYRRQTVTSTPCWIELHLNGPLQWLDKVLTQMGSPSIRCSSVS
GALR2 ag confirm – confirmation of human galanin receptor 2 (GALR2) agonists | shares compounds with GALR2 agonist | GALR2-expressing cells, agonist activation | activation, % at 5.6 µM | 460 tested, 10% active; in the data active means activation above about 8.4%;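 further: 0% = buffer-only vehicle wells and 100% = full reference agonist response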
BLA act counter – beta-lactamase activation, GALR2 counterscreen | CHO NFAT-bla reporter, beta-lactamase FRET activation | activation, % at 5.6 µM | 460 tested, 10% active | shares compounds with GALR2 agonist | AID 865;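 active means activation above the screen-wide mean activation plus 3 SD, cut at about 8% in these data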;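 further: 0% = DMSO with PBS wells and 100% = thapsigargin positive control wells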
* = called active by the depositor; . = not tested or not shown. An excerpt weighted towards active compounds, which were near 1.3% of everything screened.

SMILES | GALR2 blocker | S1P2 ag | S1P2 blocker | Candida biofilm | GALR2 agonist | Smad3 FoxH1 inh | GALR2 ag confirm | BLA act counter
Nc1nnnn1/N=C/C=C/c1ccccc1 | 0 | . | . | 0 | -2 | -9 | . | .
CCOC(=O)c1ccc(NC(=S)N2CCSC2c2ccc(Br)cc2)cc1 (configuration not stated) | -2 | . | . | . | 17* | . | 17* | 38*
Brc1ccc(-c2nc(N/N=C/c3cccnc3)c3ccccc3n2)cc1 | 4 | -7 | 7 | -2 | 76* | 6 | 0 | -1
Cc1ccc(-c2nn(CC(N)=O)c(=O)c3ccccc23)cc1S(=O)(=O)N(C)C | -1 | -6 | -5 | 2 | 34* | -19 | 0 | -1
CCOc1cc(NC(=O)C2CCCCC2)c(OCC)cc1NC(=O)c1ccco1 | -13 | -3 | -26 | 10 | 32* | 8 | 0 | 0
CCOC(=O)C(CC)(CC)/C(C)=N/NC(=O)CC#N | 2 | -10 | -14 | 3 | 0 | 2 | . | .
Cc1ccc(S(=O)(=O)Nc2cccnc2)cc1 | 2 | -7 | 4 | -1 | -2 | 12 | . | .
Cc1cc(C)cc(NC(=O)/C(C#N)=C/c2cn(CC(=O)NCc3ccco3)c3ccccc23)c1 | 5 | . | . | . | 52* | . | 26* | 24*
Nc1nnc(SCC(=O)c2ccccc2)s1 | 0 | -5 | -11 | 5 | -2 | 3 | . | .
O=C1/C(=C/c2ccco2)N=C(N2CCCCC2)N1c1ccccc1 | 8 | . | . | . | 1 | . | . | .
Cc1c(C(=O)N/N=C/c2ccc(-c3ccccc3[N+](=O)[O-])o2)sc(N)c1C#N | 16 | . | . | . | 16* | . | 9.2* | 11*
O=C(NC1CCCCC1)C1CCN(c2cnccn2)CC1 | -9 | -8 | 19 | 5 | 1 | 8 | . | .
Cc1noc(NS(=O)(=O)c2ccc(NC(=O)CSc3nc4ccccc4s3)cc2)c1C | -3 | -1 | 10 | 5 | -2 | -5 | . | .
O=C(Cc1cc(=O)oc2cc(O)ccc12)NCC1CCC(C(=O)O)CC1 (configuration not stated) | 0 | 4 | -4 | 10 | 9 | 10 | 1 | 3
c1ccc(-c2cn3nc(-c4ccccc4)c(-c4ccccc4)nc3n2)cc1 | 19 | -1 | 31 | . | 9 | . | 2 | 0
COCCN1C=C(C(=O)OC)C(c2cc(Br)c(OC)c(OC)c2)C(C(=O)OC)=C1 | 6 | 10 | -23 | -1 | 10 | 3 | 1 | 4
CCOC(=O)c1c(C)oc2cc3c(C(=O)OCC)c(C)oc3cc12 | 10 | -3 | -2 | 3 | -3 | 1 | . | .
C[C@@](N)(Cc1c[nH]c2ccccc12)C(=O)O | . | . | . | . | . | 2 | . | .
Cc1ccc(C)c(NC(=O)/C(C#N)=C/c2cn(CC(=O)NCc3ccco3)c3ccccc23)c1 | -9 | . | . | . | 70* | . | 27* | 27*
CC(C)N(C1=N/C(=C\c2ccco2)C(=O)N1c1ccccc1)C(C)C | 4 | 14 | -20 | . | 9 | . | 6 | 9.2*
Cc1nn2cc(-c3ccc(Cl)cc3)nc2s1 | 6 | -5 | 26 | 5 | 10 | -4 | 0 | -2
O=c1[nH]c2ccccc2nc1-c1cccs1 | 4 | 15 | -11 | 9 | 12* | 8 | 1 | 4
CCOC(=O)c1ccc(NC(=O)CCc2ccc(CC)o2)cc1 | -6 | -2 | 1 | 4 | 8 | 2 | -1 | 0
N=C(N)c1ccc(/C=C/c2ccc(C(=N)N)cc2)cc1 | . | . | . | . | . | -2 | . | .
CCc1nnc2n1N=C(c1ccc(-c3ccc(Cl)cc3Cl)o1)CS2 | -3 | -4 | 0 | 1 | 0 | -1 | . | .
SMILES | GALR2 blocker | S1P2 ag | S1P2 blocker | Candida biofilm | GALR2 agonist | Smad3 FoxH1 inh | GALR2 ag confirm | BLA act counter
Nc1ncnc2c1ncn2CCCCC(=O)O | . | . | . | . | . | 16 | . | .
CCOC(=O)CC(=O)CSc1nc2c(c(C)c1C#N)CCC2 | 12 | -6 | 23 | 7 | -1 | -3 | . | .
COc1ccc(C(=O)c2sc(Nc3cccc(OC)c3)c(C(=O)Nc3cccc(C)c3C)c2N)cc1 | 9 | -2 | 6 | . | 16* | . | 1 | 0
CC1(C)S[C@H]2[C@H](C(=O)O)N=C(Cc3ccccc3)N2[C@H]1C(=O)O | . | . | . | . | . | 10 | . | .
CCOC(=O)C(=Cc1ccc(F)cc1)C(=O)OCC | 17 | -5 | 39 | . | 0 | . | . | .
CN(C(=O)COC(=O)c1ccc(Cl)cc1N)C1CCS(=O)(=O)C1 (configuration not stated) | -2 | -6 | 12 | . | -2 | . | . | .
CCCCCCc1cc2cc(S(=O)(=O)c3ccc(F)c(Cl)c3)c(=O)oc2cc1O | 8 | . | . | . | 19* | . | 26* | 50*
Cc1ccccc1-n1c(SCC(=O)Nc2ccccc2)nc2nc3c(cc2c1=O)CCCC3 | -5 | . | . | . | 1 | . | . | .
Nc1c(OCC(=O)O)ccc2cc(S(=O)(=O)O)ccc12 | . | . | . | . | . | 28 | . | .
Nc1c(C(=O)c2ccccc2)sc2snc(SCC(=O)c3ccccc3)c12 | 0 | -8 | 15 | . | 79* | . | -2 | -3
N#Cc1c(N)n(CCCN2CCOCC2)c2nc3ccccc3nc12 | 1 | 0 | 13 | 2 | 4 | -3 | . | .
Cc1ccc(S(=O)(=O)Cn2nnnc2C(c2ccccc2)N2CCN(c3ccccc3)CC2)cc1 (configuration not stated) | 18 | -11 | -2 | 6 | 29* | 7 | -1 | -4
Nn1c(Nc2ccccc2)nc2ccccc2c1=O | 13 | -10 | 4 | 6 | -1 | -4 | . | .
O=C(CN1C(=O)NC2(CCCCC2)C1=O)Nc1ccccc1Cl | 10 | . | . | 7 | -1 | 10 | . | .
CCOc1cccc(SCc2noc(C(=O)NCCOC)c2C(=O)O)c1 | -3 | -9 | 8 | . | 59* | . | 0 | 1
COc1ccc(CCNC(=O)CN2CCOc3ccccc32)cc1OC | -3 | . | . | 7 | 18* | 1 | -1 | -1
CCOc1ccccc1OCCCNCc1ccco1 | 12 | . | . | . | -2 | . | . | .
Cc1csc(NC(=O)c2cc3c(s2)-c2ccccc2OC3)n1 | 4 | -1 | -6 | -2 | 9 | 5 | 3 | 6
Cc1cccc2sc(NNC(=O)c3ccc(S(=O)(=O)N4CC(C)CC(C)C4)cc3)nc12 (configuration not stated) | 8 | . | . | . | 33* | . | 8 | -3
CN(C)Cc1cc(C(C)(C)C)c(O)c(C(C)(C)C)c1 | 0 | -2 | 0 | 4 | -2 | -10 | . | .
CC(C)/C(=N\[N+](C)(C)C)c1ccccc1 | . | . | . | . | . | 3 | . | .
CCOC(=O)c1c(CSC(=N)N)n(-c2ccc(Br)cc2)c2cc(Br)c(OC(C)=O)cc12 | -9 | . | . | . | 34* | . | -4 | -19
CCSc1ncc(C#N)c(N)n1 | -19 | 0 | -4 | 4 | 10 | -1 | -1 | -3
N/C(=N\O)c1ccc(NC(=O)c2cccs2)cc1 | 3 | . | . | -2 | 25* | -7 | -1 | -2

From PubChem
